Measured values as given in PubChem BioAssay AID1159580 (chemical genetic matrix, 2015).
Several values for one entry are separate records, joined by “and”; a condition that tells them apart may be missing. Identical values can stand only once. Screen size: about 5,500 compounds; about 2,000 (36%) were called active. Roughly 18% stayed inconclusive and do not appear here. Rule as the data show it: active = normalized growth mostly below about 0.91 (no sharp cut-off); inconclusive = no clear call, values can overlap the other calls; inactive = mostly above about 0.92. The list shows a part of the results.

Assay: chemical genetic growth profiling, strain panel (AID 1159580);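 also: tested at 20 µM; growth read once vehicle control cultures reached saturation at 30 °C; 1 = growth at the plate median or of vehicle wells; lower values mean less growth of the strain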
Conditions: S. cerevisiae deletion strains, growth OD

Measured: normalized growth

C/C=C(\C)C(=O)O[C@@H]1c2c(ccc3ccc(=O)oc23)OC(C)(C)[C@@H]1OC(C)=O
active: locus YDR137W, strain rgp1, active compounds read low 0.842 | locus YLR262C, strain YPT6 (second series), active compounds read low 0.846
inactive: locus YAL013W, strain DEP1, active compounds read low 1.01 | locus YAL021C, strain ccr4, active compounds read low 1.01 | locus YAL026C, strain drs2, active compounds read low 0.989 | locus YAL030W, strain snc1, active compounds read low 0.996 | locus YBL061C, strain skt5, active compounds read low 0.994 | locus YBR009C, strain hhf1, active compounds read low 1.03 | locus YBR021W, strain FUR4, active compounds read low 1.03 | locus YBR023C, strain chs3, active compounds read low 0.987 | locus YBR171W, strain sec66, active compounds read low 0.98 | locus YBR229C, strain ROT2, active compounds read low 0.995 | locus YBR231C, strain swc5, active compounds read low 1 | locus YBR279W, strain paf1, active compounds read low 1.01 | locus YCL011C, strain gbp2, active compounds read low 1.01 | locus YCL016C, strain dcc1, active compounds read low 0.993 | locus YCL029C, strain bik1, active compounds read low 1.03 | locus YCL061C, strain MRC1, active compounds read low 0.985 | locus YCL069W, strain vba3, active compounds read low 1.01 | locus YCR088W, strain abp1, active compounds read low 0.996 | locus YDL005C, strain med2, active compounds read low 0.981 | locus YDL035C, strain GPR1, active compounds read low 0.995 | locus YDL040C, strain nat1, active compounds read low 0.998 | locus YDL074C, strain BRE1, active compounds read low 1 | locus YDL101C, strain DUN1, active compounds read low 1.01 | locus YDL134C, strain PPH21, active compounds read low 0.974 | locus YDL185W, strain tfp1, active compounds read low 1.02 | locus YDL192W, strain arf1, active compounds read low 0.992 | locus YDR001C, strain nth1, active compounds read low 1.01 | locus YDR069C, strain doa4, active compounds read low 1 | locus YDR101C, strain arx1, active compounds read low 1.03 | locus YDR150W, strain NUM1, active compounds read low 0.997 | locus YDR159W, strain sac3, active compounds read low 0.989 | locus YDR162C, strain NBP2, active compounds read low 0.983 | locus YDR195W, strain ref2 1.06 | locus YDR297W, strain sur2, active compounds read low 0.995 | locus YDR318W, strain mcm21, active compounds read low 0.974 | locus YDR334W, strain swr1, active compounds read low 1 | locus YDR335W, strain msn5, active compounds read low 1.02 | locus YDR388W, active compounds read low 1 | locus YDR392W, strain spt3, active compounds read low 0.762 | locus YDR502C, strain sam2, active compounds read low 0.991 | locus YEL003W, strain gim4, active compounds read low 1.01 | locus YEL037C, strain rad23, active compounds read low 1.01 | locus YEL061C, strain CIN8 (second series), active compounds read low 1 | locus YEL061C, strain CIN8, active compounds read low 0.991 | locus YER015W, strain faa2, active compounds read low 1.01 | locus YER016W, strain bim1, active compounds read low 0.993 | locus YER110C, active compounds read low 1.01 | locus YER111C, strain swi4, active compounds read low 0.994 | locus YER155C, strain BEM2 (second series), active compounds read low 1.03 | locus YER155C, strain BEM2, active compounds read low 1.01 | locus YER167W, strain BCK2, active compounds read low 0.997 | locus YFR010W, strain ubp6, active compounds read low 1.02 | locus YGL078C, strain dbp3, active compounds read low 1 | locus YGL086W, strain mad1, active compounds read low 1.05 | locus YGL167C, strain pmr1, active compounds read low 0.984 | locus YGL173C, strain kem1, active compounds read low 0.991 | locus YGL227W, strain vid30, active compounds read low 0.991 | locus YGL240W, strain doc1, active compounds read low 0.985 | locus YGL248W, strain PDE1, active compounds read low 0.993 | locus YGL253W, strain hxk2, active compounds read low 0.963 | locus YGR078C, strain PAC10, active compounds read low 1 | locus YGR135W, strain pre9, active compounds read low 0.987 | locus YGR252W, strain gcn5, active compounds read low 1 | locus YHR013C, strain ard1, active compounds read low 0.971 | locus YHR027C, strain rpn1, active compounds read low 1 | locus YHR030C, strain SLT2, active compounds read low 0.996 and 0.998 | locus YHR079C, strain IRE1 (second series), active compounds read low 0.998 | locus YHR079C, strain IRE1, active compounds read low 1.01 | locus YHR094C, strain hxt1, active compounds read low 1 | locus YHR129C, strain ARP1, active compounds read low 1 | locus YHR142W, strain chs7, active compounds read low 0.987 | locus YHR200W, strain rpn10, active compounds read low 1.02 | locus YIL066C, strain RNR3, active compounds read low 0.992 | locus YIL073C, strain SPO22, active compounds read low 0.989 | locus YIL125W, strain kgd1, active compounds read low 1.01 | locus YIR030C, strain dcg1, active compounds read low 0.994 | locus YJL092W, strain hpr5, active compounds read low 0.99 | locus YJL095W, strain BCK1 (second series), active compounds read low 0.994 | locus YJL095W, strain BCK1, active compounds read low 0.956 and 1.05 | locus YJL115W, strain asf1, active compounds read low 0.995 | locus YJL129C, strain trk1, active compounds read low 0.953 | locus YJL134W, strain LCB3, active compounds read low 0.996 | locus YJL154C, strain vps35, active compounds read low 1.01 | locus YJL164C, strain tpk1, active compounds read low 1 | locus YJL166W, strain qcr8, active compounds read low 0.968 | locus YJL168C, strain set2, active compounds read low 1.01 | locus YJL187C, strain SWE1 (second series), active compounds read low 1 | locus YJL187C, strain SWE1, active compounds read low 0.991 | locus YJR043C, strain POL32, active compounds read low 1.02 | locus YJR066W, strain TOR1, active compounds read low 0.958 | locus YJR075W, strain HOC1, active compounds read low 0.993 | locus YKL009W, strain mrt4, active compounds read low 0.997 | locus YKL068W, active compounds read low 1.01 | locus YKL085W, strain MDH1 (second series), active compounds read low 0.991 | locus YKL085W, strain MDH1, active compounds read low 0.991 | locus YKL160W, strain elf1, active compounds read low 0.939 | locus YKR001C, strain vps1, active compounds read low 1.02 | locus YKR026C, strain gcn3, active compounds read low 0.996 | locus YKR091W, strain srl3, active compounds read low 0.996 | locus YLL001W, strain dnm1, active compounds read low 0.972 | locus YLL026W, active compounds read low 0.992 | locus YLL041C, strain sdh2, active compounds read low 0.998 | locus YLR027C, strain aat2, active compounds read low 0.992 | locus YLR039C, strain RIC1, active compounds read low 0.946 | locus YLR058C, strain SHM2, active compounds read low 0.995 | locus YLR102C, strain apc9, active compounds read low 1.01 | locus YLR113W, strain HOG1, active compounds read low 1.01 | locus YLR221C, strain rsa3, active compounds read low 0.971 | locus YLR258W, strain gsy2, active compounds read low 0.997 | locus YLR262C, strain YPT6, active compounds read low 0.913 | locus YLR268W, strain sec22, active compounds read low 1.02 | locus YLR320W, strain mms22, active compounds read low 0.943 | locus YLR330W, strain CHS5, active compounds read low 1.01 | locus YLR342W, strain FKS1 (second series), active compounds read low 1.01 | locus YLR342W, strain FKS1, active compounds read low 0.998 | locus YLR357W, strain rsc2, active compounds read low 1.04 | locus YLR370C, strain arc18, active compounds read low 0.996 | locus YLR371W, strain rom2, active compounds read low 1.02 | locus YLR384C, strain iki3, active compounds read low 0.988 | locus YLR418C, strain cdc73, active compounds read low 0.97 | locus YML016C, strain PPZ1, active compounds read low 0.995 | locus YML032C, strain rad52, active compounds read low 0.99 | locus YML120C, strain ndi1, active compounds read low 0.993 | locus YML124C, strain tub3, active compounds read low 0.988 | locus YMR058W, strain fet3, active compounds read low 1 | locus YMR078C, strain ctf18, active compounds read low 1 | locus YMR125W, strain sto1, active compounds read low 0.967 | locus YMR129W, active compounds read low 0.992 | locus YMR205C, strain PFK2, active compounds read low 0.919 | locus YMR223W, strain ubp8, active compounds read low 0.979 | locus YMR231W, strain pep5, active compounds read low 0.998 | locus YMR307W, strain GAS1, active compounds read low 0.929 | locus YNL067W, strain RPL9B, active compounds read low 0.997 | locus YNL071W, strain lat1, active compounds read low 0.963 | locus YNL153C, strain GIM3, active compounds read low 1.02 | locus YNL183C, strain NPR1, active compounds read low 0.996 | locus YNL209W, strain ssb2, active compounds read low 1 | locus YNL233W, strain BNI4, active compounds read low 1.02 | locus YNL248C, strain rpa49, active compounds read low 0.956 | locus YNL250W, strain rad50, active compounds read low 1.02 | locus YNL271C, strain bni1, active compounds read low 1 | locus YNL298W, strain CLA4, active compounds read low 1.01 | locus YNL307C, strain MCK1, active compounds read low 1 | locus YNL322C, strain KRE1 (second series), active compounds read low 0.991 | locus YNR049C, strain mso1, active compounds read low 0.992 | locus YNR052C, strain pop2, active compounds read low 0.995 | locus YOL006C, strain TOP1, active compounds read low 1.04 | locus YOL012C, strain htz1 1.21 | locus YOL147C, strain pex11, active compounds read low 0.996 | locus YOR001W, strain rrp6, active compounds read low 1.02 | locus YOR061W, strain CKA2, active compounds read low 0.99 | locus YOR069W, strain VPS5, active compounds read low 0.995 | locus YOR070C, strain gyp1, active compounds read low 0.999 | locus YOR080W, strain dia2, active compounds read low 1.01 | locus YOR083W, strain WHI5, active compounds read low 0.953 | locus YOR106W, strain vam3, active compounds read low 0.977 | locus YOR136W, strain idh2, active compounds read low 1.03 | locus YOR144C, strain elg1, active compounds read low 1.01 | locus YOR184W, strain ser1, active compounds read low 0.959 | locus YOR231W, strain MKK1, active compounds read low 0.991 | locus YOR265W, strain rbl2, active compounds read low 0.991 | locus YOR270C, strain vph1, active compounds read low 0.912 | locus YOR290C, strain snf2, active compounds read low 0.972 | locus YOR316C, strain cot1, active compounds read low 0.999 | locus YPL051W, strain arl3, active compounds read low 0.96 | locus YPL055C, strain LGE1, active compounds read low 1 | locus YPL078C, strain atp4, active compounds read low 0.972 | locus YPL106C, strain sse1, active compounds read low 1.04 | locus YPL240C, strain hsp82, active compounds read low 1 | locus YPL241C, strain CIN2, active compounds read low 0.986 | locus YPL256C, strain CLN2, active compounds read low 0.99 | locus YPR119W, strain clb2, active compounds read low 0.993 | locus YPR141C, strain kar3, active compounds read low 1.01 | locus YPR163C, strain tif3, active compounds read low 0.996 | locus YPR167C, strain met16, active compounds read low 0.99 | strain wtn01, active compounds read low 1.05
